About 79,000 compounds went through this panel and 15% of them were active in at least one assay; those are over-represented in the sample as a whole. Values without a mark were called inactive. Calls of active or inactive are those of the source. No stated cut-off is given here; in the data, active means growth inhibition above about 70%; inactive means the rest.
Experiments:
[1] = NCI Yeast Anticancer Drug Screen. Data for the rad52 strain (AID 147);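 further: 0% = growth of vehicle-treated control cultures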; conditions: S. cerevisiae rad52 mutant growth inhibition, stronger effect = higher value
How it was run: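 Compounds are applied to a genetically defined yeast strain lacking normal DNA damage repair, and inhibition of growth is expressed relative to cultures given vehicle only.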

[2] = NCI Yeast Anticancer Drug Screen. Data for the wt1 strain (AID 149);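 further: 0% = growth of vehicle-treated wt1 cultures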; conditions: S. cerevisiae wt1 strain (SPY 50644) growth inhibition, stronger effect = higher value
How it was run: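 wt1 strain grown with compound or vehicle; inhibition taken from the growth difference.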

[3] = NCI Yeast Anticancer Drug Screen. Data for the rad50EPP+ strain (AID 151);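 further: 0% = growth of vehicle-treated control cultures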; conditions: S. cerevisiae rad50 mutant strain, stronger effect = higher value
How it was run: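 Compounds were applied to the rad50EPP+ yeast strain, which bears a defined DNA repair alteration, and growth inhibition was determined relative to vehicle-treated cultures.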

[4] = NCI Yeast Anticancer Drug Screen. Data for the mgt1 strain (AID 153); conditions: S. cerevisiae mgt1 mutant growth inhibition, stronger effect = higher value
How it was run: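 Strain: mgt1 yeast, one of a set carrying defined DNA damage repair or cell cycle control alterations. Compound-treated growth compared with vehicle.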

[5] = NCI Yeast Anticancer Drug Screen. Data for the rad50 strain (AID 155);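 further: 0% = growth of vehicle-only cultures of the same strain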; conditions: S. cerevisiae rad50 strain growth inhibition, stronger effect = higher value
How it was run: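 DNA repair mutant yeast, compound exposure, growth read-out; inhibition is taken relative to vehicle.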

[6] = NCI Yeast Anticancer Drug Screen. Data for the mec2-1 strain (AID 157); conditions: S. cerevisiae mec2-1 strain, stronger effect = higher value
How it was run: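 Strain: mec2-1 (DNA repair/cell cycle alteration). Compound exposure, then growth measured; inhibition expressed relative to vehicle.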

[7] = NCI Yeast Anticancer Drug Screen. Data for the rad14 strain (AID 159);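 further: 0% = growth of vehicle-treated control cultures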; conditions: S. cerevisiae rad14 strain growth inhibition, stronger effect = higher value
How it was run: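 DNA repair-defective yeast, compound-exposed; % growth inhibition derived by comparison with vehicle-treated controls.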

[8] = NCI Yeast Anticancer Drug Screen. Data for the sgs1 mgt1 strain (AID 161);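 further: 0% = growth of cultures given vehicle only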; conditions: S. cerevisiae sgs1 mgt1 strain, stronger effect = higher value
How it was run: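 Read-out: growth inhibition vs vehicle controls. Cells: mutant yeast strain deficient in DNA damage repair.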

[9] = NCI Yeast Anticancer Drug Screen. Data for the CLN2oe strain (AID 163);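 further: 0% = growth of vehicle-only control cultures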; conditions: S. cerevisiae CLN2oe strain, stronger effect = higher value
How it was run: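 Growth of a genetically modified yeast strain is measured after compound exposure and compared with cultures given vehicle alone.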

[10] = NCI Yeast Anticancer Drug Screen. Data for the cln2 rad14 strain (AID 165);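 further: 0% = growth equal to vehicle treated cultures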; conditions: S. cerevisiae cln2 rad14 strain, stronger effect = higher value
How it was run: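 Compounds are applied to the cln2 rad14 yeast strain, and growth is then compared with that of vehicle-treated cultures to give inhibition.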

[11] = NCI Yeast Anticancer Drug Screen. Data for the bub3 strain (AID 167); conditions: S. cerevisiae bub3 mutant strain, stronger effect = higher value
How it was run: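 In this screen, a yeast mutant lacking normal mitotic checkpoint function is challenged with compound. Relative growth versus vehicle gives the inhibition value.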

[12] = NCI Yeast Anticancer Drug Screen. Data for the wt2 strain (AID 169);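 further: 0% = growth of vehicle-treated yeast cultures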; conditions: S. cerevisiae wt2 strain growth inhibition, stronger effect = higher value
How it was run: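 This strain belongs to a panel of yeast strains with defined genetic alterations in DNA damage repair or cell cycle control. Compounds are applied, and growth inhibition is measured against vehicle-treated cultures.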

[13] = NCI Yeast Anticancer Drug Screen. Data for the mlh1 strain (AID 171);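 further: 0% = growth of vehicle-treated control cultures of the same strain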; conditions: S. cerevisiae mlh1 strain growth inhibition, stronger effect = higher value
How it was run: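 Growth of the mutant yeast strain after compound exposure, expressed as inhibition relative to vehicle-only controls.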

[14] = NCI Yeast Anticancer Drug Screen. Data for the sgs1 strain (AID 173);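 further: 0% = growth of vehicle-only control cultures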; conditions: S. cerevisiae sgs1 mutant, stronger effect = higher value
How it was run: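 Growth of a yeast strain bearing a defined genetic alteration is measured after compound treatment. Inhibition is expressed relative to vehicle-only controls.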

[15] = NCI Yeast Anticancer Drug Screen. Data for the mlh1 rad18 strain (AID 175); conditions: S. cerevisiae mlh1 rad18 strain growth inhibition, stronger effect = higher value
How it was run: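 Read-out is yeast growth inhibition, calculated against vehicle-only controls. The compound was applied to a strain engineered with DNA damage repair alterations.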

[16] = NCI Yeast Anticancer Drug Screen. Data for the rad18 strain (AID 177); conditions: S. cerevisiae rad18 mutant growth inhibition, stronger effect = higher value
How it was run: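 Growth of the mutant yeast strain after compound exposure, normalised to vehicle-only cultures.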

[17] = at 5.0 µM (retest, dose inferred, filed as 0.5)
[18] = at 50.0 µM (retest, dose inferred, filed as 5.0)

Structure (SMILES): O=P(NC1CCCCC1)(OCc1ccccc1)OCc1ccccc1
- growth inhibition ([1]; at 1.2 µM): -1%
- growth inhibition ([1]; at 3.7 µM): 4%
- growth inhibition ([1]; at 11.0 µM): 16%
- growth inhibition ([1]; at 33.0 µM): 26%
- growth inhibition ([1]; at 100.0 µM): 26%
- growth inhibition ([2]; at 1.2 µM): 0%
- growth inhibition ([2]; at 3.7 µM): 3%
- growth inhibition ([2]; at 11.0 µM): 0%
- growth inhibition ([2]; at 33.0 µM): 3%
- growth inhibition ([2]; at 100.0 µM): 7%
- growth inhibition ([3]; at 1.2 µM): 2%
- growth inhibition ([3]; at 3.7 µM): 4%
- growth inhibition ([3]; at 11.0 µM): 10%
- growth inhibition ([3]; at 33.0 µM): 9%
- growth inhibition ([3]; at 100.0 µM): 7%
- growth inhibition ([4]; at 1.2 µM): -1%
- growth inhibition ([4]; at 3.7 µM): 0%
- growth inhibition ([4]; at 11.0 µM): 4%
- growth inhibition ([4]; at 33.0 µM): 4%
- growth inhibition ([4]; at 100.0 µM): 7%
- growth inhibition ([5]; at 1.2 µM): 3%
- growth inhibition ([5]; at 3.7 µM): 5%
- growth inhibition [5, 17]: 8%
- growth inhibition ([5]; at 11.0 µM): 11%
- growth inhibition ([5]; at 33.0 µM): 19%
- growth inhibition [5, 18]: 14%
- growth inhibition ([5]; at 50.0 µM): 73.3% (active)
- growth inhibition ([5]; at 100.0 µM): 26%
- growth inhibition ([6]; at 1.2 µM): 1%
- growth inhibition ([6]; at 3.7 µM): 1%
- growth inhibition [6, 17]: 5%
- growth inhibition ([6]; at 11.0 µM): 7%
- growth inhibition ([6]; at 33.0 µM): 10%
- growth inhibition [6, 18]: 4%
- growth inhibition ([6]; at 50.0 µM): 23.6%
- growth inhibition ([6]; at 100.0 µM): 11%
- growth inhibition ([7]; at 1.2 µM): -1%
- growth inhibition ([7]; at 3.7 µM): -2%
- growth inhibition ([7]; at 11.0 µM): 4%
- growth inhibition ([7]; at 33.0 µM): 6%
- growth inhibition ([7]; at 100.0 µM): 13%
- growth inhibition [8, 17]: 7%
- growth inhibition [8, 18]: 7%
- growth inhibition ([8]; at 50.0 µM): 42.3%
- growth inhibition ([9]; at 1.2 µM): 7%
- growth inhibition ([9]; at 3.7 µM): 2%
- growth inhibition ([9]; at 11.0 µM): 10%
- growth inhibition ([9]; at 33.0 µM): 12%
- growth inhibition ([9]; at 100.0 µM): 17%
- growth inhibition [10, 17]: 15%
- growth inhibition [10, 18]: 9%
- growth inhibition ([10]; at 50.0 µM): -12.7%
- growth inhibition ([11]; at 1.2 µM): 0%
- growth inhibition ([11]; at 3.7 µM): 4%
- growth inhibition [11, 17]: 3%
- growth inhibition ([11]; at 11.0 µM): 3%
- growth inhibition ([11]; at 33.0 µM): 5%
- growth inhibition [11, 18]: 2%
- growth inhibition ([11]; at 50.0 µM): 7.8%
- growth inhibition ([11]; at 100.0 µM): 2%
- growth inhibition ([12]; at 1.2 µM): 1%
- growth inhibition ([12]; at 3.7 µM): 2%
- growth inhibition ([12]; at 11.0 µM): 2%
- growth inhibition ([12]; at 33.0 µM): 4%
- growth inhibition ([12]; at 100.0 µM): 8%
- growth inhibition ([13]; at 1.2 µM): -7%
- growth inhibition ([13]; at 3.7 µM): 0%
- growth inhibition ([13]; at 11.0 µM): 2%
- growth inhibition ([13]; at 33.0 µM): 4%
- growth inhibition ([13]; at 100.0 µM): 7%
- growth inhibition ([14]; at 1.2 µM): 0%
- growth inhibition ([14]; at 3.7 µM): -1%
- growth inhibition ([14]; at 11.0 µM): 0%
- growth inhibition ([14]; at 33.0 µM): 9%
- growth inhibition ([14]; at 100.0 µM): 17%
- growth inhibition [15, 17]: 3%
- growth inhibition [15, 18]: 3%
- growth inhibition ([15]; at 50.0 µM): 34.8%
- growth inhibition ([16]; at 1.2 µM): -1%
- growth inhibition ([16]; at 3.7 µM): 3%
- growth inhibition ([16]; at 11.0 µM): 13%
- growth inhibition ([16]; at 33.0 µM): 26%
- growth inhibition ([16]; at 100.0 µM): 28%

Structure (SMILES): CCOc1ccccc1N=Cc1c2ccccc2cc2ccccc12
- growth inhibition ([1]; at 1.2 µM): 10%
- growth inhibition ([1]; at 3.7 µM): 28%
- growth inhibition ([1]; at 11.0 µM): 98% (active)
- growth inhibition ([1]; at 33.0 µM): 99% (active)
- growth inhibition ([1]; at 100.0 µM): 99% (active)
- growth inhibition ([2]; at 1.2 µM): -2%
- growth inhibition ([2]; at 3.7 µM): 26%
- growth inhibition ([2]; at 11.0 µM): 95% (active)
- growth inhibition ([2]; at 33.0 µM): 97% (active)
- growth inhibition ([2]; at 100.0 µM): 95% (active)
- growth inhibition ([3]; at 1.2 µM): -4%
- growth inhibition ([3]; at 3.7 µM): 24%
- growth inhibition ([3]; at 11.0 µM): 63%
- growth inhibition ([3]; at 33.0 µM): 90% (active)
- growth inhibition ([3]; at 100.0 µM): 89% (active)
- growth inhibition ([4]; at 1.2 µM): 2%
- growth inhibition ([4]; at 3.7 µM): 75% (active)
- growth inhibition ([4]; at 11.0 µM): 97% (active)
- growth inhibition ([4]; at 33.0 µM): 98% (active)
- growth inhibition ([4]; at 100.0 µM): 98% (active)
- growth inhibition ([5]; at 1.2 µM): 1%
- growth inhibition ([5]; at 3.7 µM): 39%
- growth inhibition [5, 17]: 11%
- growth inhibition ([5]; at 11.0 µM): 97% (active)
- growth inhibition ([5]; at 33.0 µM): 98% (active)
- growth inhibition [5, 18]: 98% (active)
- growth inhibition ([5]; at 50.0 µM): 88.8% (active)
- growth inhibition ([5]; at 100.0 µM): 97% (active)
- growth inhibition ([6]; at 1.2 µM): -18%
- growth inhibition ([6]; at 3.7 µM): 33%
- growth inhibition [6, 17]: 7%
- growth inhibition ([6]; at 11.0 µM): 98% (active)
- growth inhibition ([6]; at 33.0 µM): 98% (active)
- growth inhibition [6, 18]: 99% (active)
- growth inhibition ([6]; at 50.0 µM): 90.8% (active)
- growth inhibition ([6]; at 100.0 µM): 98% (active)
- growth inhibition ([7]; at 1.2 µM): -23%
- growth inhibition ([7]; at 3.7 µM): 74% (active)
- growth inhibition ([7]; at 11.0 µM): 98% (active)
- growth inhibition ([7]; at 33.0 µM): 98% (active)
- growth inhibition ([7]; at 100.0 µM): 98% (active)
- growth inhibition [8, 17]: -8%
- growth inhibition [8, 18]: 98% (active)
- growth inhibition ([8]; at 50.0 µM): 90.9% (active)
- growth inhibition ([9]; at 1.2 µM): 18%
- growth inhibition ([9]; at 3.7 µM): 36%
- growth inhibition ([9]; at 11.0 µM): 97% (active)
- growth inhibition ([9]; at 33.0 µM): 98% (active)
- growth inhibition ([9]; at 100.0 µM): 97% (active)
- growth inhibition [10, 17]: 44%
- growth inhibition [10, 18]: 98% (active)
- growth inhibition ([10]; at 50.0 µM): 58.6%
- growth inhibition ([11]; at 1.2 µM): 4%
- growth inhibition ([11]; at 3.7 µM): 34%
- growth inhibition [11, 17]: 37%
- growth inhibition ([11]; at 11.0 µM): 96% (active)
- growth inhibition ([11]; at 33.0 µM): 98% (active)
- growth inhibition [11, 18]: 99% (active)
- growth inhibition ([11]; at 50.0 µM): 89.9% (active)
- growth inhibition ([11]; at 100.0 µM): 97% (active)
